ATXN viability – Viability Counterscreen for Primary qHTS for Inhibitors of ATXN expression; S2 cells (HEK-293 line with an ATXN2-luciferase reporter) viability, CellTiter-Fluor protease fluorescence, 24 h; Potency, µM (highest dose often 56.7 µM), actives largely listed as cytotoxic; hit rate 0.49% among 400,000; AID 651635, 2014; also: potency is read from the fitted curve at half-maximal effect; nearly all actives have a fitted effect of over 40% in size
HepG2 tox – qHTS for Inhibitors of TGF-b: Cytotox Counterscreen | HepG2 CAGA-GFP viability, ATP luminescence, 18 h | Potency, µM (highest dose often 46.1 µM), inactives show top-dose activity change, negative = cytotoxicity, usual class: cytotoxic | hit rate 0.76% among 410,000; also: potency is read from the fitted curve at half-maximal effect
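HepG2 CAGA-GFP cells (1000/well, DMEM with 1% FBS) received compound, then TGF-beta at 500 pg/mL final, and were incubated 18 hours at 37 degrees C. Viability was read by CellTiter-Glo luminescence. Media-only wells were set as complete cell-killing and DMSO as no toxicity.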
IL1B secr inh – qHTS for Inhibitors of Inflammasome Signaling: IL-1-beta AlphaLISA Primary Screen; hit rate 4.7% among 360,000; activity change, % at 57.5 µM; THP-1 LPS/ATP IL-1B secretion, AlphaLISA, 16 h; stronger effect = lower value; in the data active = activity change below about -50%; inconclusive = mostly about -30% to -49%; also: % is scaled to controls: 0 for no effect and ±100 for the full control effect
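THP-1 cells pretreated 1 hr with compounds (up to 57.5 uM final), then stimulated with LPS (250 ng/mL final) plus ATP (1.25 mM final); secreted IL-1B measured by AlphaLISA after 16 hr, decreased signal indicating inhibition.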
ATXN2 expr inh – Primary qHTS for Inhibitors of ATXN expression. hit rate 0.72% among 360,000. Potency, µM (series often up to 57 µM), for the others: at the top dose activity change, negative = inhibition, actives largely listed as inhibitors. HEK-293 ATXN2-luciferase reporter, luminescence, 24 h. AID 1745845, 2022; also: potency is read from the fitted curve at half-maximal effect; % is scaled to controls: 0 for no effect and ±100 for the full control effect; nearly all actives have a fitted effect of over 55% in size
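ATXN2-luciferase reporter cells (luciferase flanked by upstream and downstream ATXN2 gene portions) were treated 24 h at 37 °C with compounds at up to 57 uM. SteadyGlo luminescence gave expression; GF-AFC fluorescence gave viability.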
TGFb SMAD3 inh – qHTS for Inhibitors of TGF-b; Potency, µM (series often up to 46.1 µM), for the others: top-dose activity, negative = inhibition, actives largely listed as inhibitors; HepG2 CAGA-GFP TGF-b/SMAD3 reporter, GFP fluorescence, 18 h; TGF-beta stimulated, 500 pg/mL final; hit rate 1.2% among 410,000; also: potency is read from the fitted curve at half-maximal effect; % is scaled to controls: 0 for no effect and ±100 for the full control effect; nearly all actives have a fitted effect of over 65% in size
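Inhibition of TGF-beta-driven CAGA-GFP reporter expression in HEPG2 cells is measured by cellular GFP fluorescence after 18 h stimulation with 500 pg/mL recombinant TGF-beta in 1% FBS medium at 37 degrees C.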
Active calls of the source: *; i = inactive; ? = inconclusive; . = no result shown; [ ] = remark or other dose. Compounds with a hit are over-represented: about 5.7% of the library has one in this group of screens. Unless noted, calls follow the shape of the dose curve; as a rule, active = well fitted curve in the direction sought with a large enough effect; inconclusive = small, poorly fitted or top-dose-only effect, or another doubt; inactive = no such curve, though single readings can be large; an effect the other way counts as inactive or inconclusive.

SMILES	ATXN viability	HepG2 tox	IL1B secr inh	ATXN2 expr inh	TGFb SMAD3 inh
CC(C)(C)c1csc(Sc2ccc([N+](=O)[O-])cn2)n1	i	7%	-93*	12%	-20%
Cc1sc(NC(=O)c2ccco2)c(CN2CCN(Cc3ccccc3)CC2)c1C	?	-9%	-80*	?	11%
COC(=O)C1=C(C)NC(=O)/C1=C\c1cc(C)n(-c2ccccc2C)c1C	i	-9%	-22	14%	-9%
CCN(CC)c1ccc(C(=O)NNC(=O)CCNC(=O)c2ccccc2)cc1	i	-26%	0	-2%	-2%
O=C(CNC(=S)N(Cc1ccccc1)Cc1ccccc1F)NCCc1ccccc1	i	-21%	-18	7%	-17%
O=C(c1ccc(C(F)(F)F)cc1)C1CCCN(Cc2cccn2-c2ncccn2)C1 (centres undefined)	i	-23%	-73*	?	-17%
CCOC(=O)C1=C(CN2CCN(c3cccc(OC)c3)CC2)NC(=O)NC1c1ccc(OC)cc1 (centres undefined)	.	-24%	.	.	-20%
CCC1(c2ccccc2)ON(c2c(Br)cccc2Br)C1=O (centres undefined)	?	-102%	-97*	22µM*	?
Nc1c(C(=O)N/N=C/c2cccnc2)oc2nc(-c3ccco3)cc(-c3ccco3)c12	i	-48%	-11	-18%	21%
Cc1[nH]n(C(N)=S)c(=O)c1C(c1ccccc1)C(C#N)C#N (centres undefined)	i	-5%	-10	-5%	-14%
O=C(Nc1cc(Cl)cc2c1-c1ccc(Cl)cc1C2O)C(Cl)Cl (centres undefined)	i	-15%	-61*	-38%	?
COc1ccccc1NC(=O)N1CC=C(c2c[nH]c3ccccc23)CC1	.	-19%	.	.	.
O=S(=O)(NCCc1ccccc1)c1cnc(Cl)c(Br)c1	i	5%	-90*	-14%	-19%
CC(C)(C)c1nnc(N/N=C/c2cc(Br)ccc2O)n(N)c1=O	i	-37%	12	?	?
Cc1nc(NC(=O)C(Cl)Cl)sc1C(=O)N(C)C	i	-11%	6	-2%	14%
Cc1cccc(-n2cnc3cc(C(=O)N4CCc5ccccc54)ccc32)c1	i	-11%	-77*	5%	?
CCCCCCCCN1C(=O)[C@H](CC(=O)NCc2ccc(C)o2)C[C@@]2(C(=O)OC)CCCCC=C12	?	.	-54*	?	.
c1ccc(CNc2ncnc3sc4c(c23)CCCC4)nc1	.	-23%	-12	-13%	?
CCC(c1nnnn1C1CCCCC1)N(Cc1ccco1)Cc1cc2ccc(OC)cc2[nH]c1=O (centres undefined)	?	6%	-58*	?	?
O=C(NCCc1nc2ccccc2[nH]1)c1ccc(Cl)c([N+](=O)[O-])c1	i	-44%	18	6%	-30%
CCOC(=O)C1=C(Cc2ccc(OC)cc2)C(=O)c2ccccc2C1=O	?	-98%	-82*	?	?
CCC(C)NCCOCCOc1ccc(Cl)cc1Br (centres undefined)	i	13%	-80*	-28%	-24%
O=C(NC1CC(=O)N(c2ccc(Cl)cc2)C1)c1cccs1 (centres undefined)	.	-23%	.	.	-6%
Cc1c(C(=O)OCC(=O)NC(=O)NC2CCCCC2)cccc1[N+](=O)[O-]	i	-11%	-67*	-12%	1%
CN(CC(=O)NCc1ccccc1)CC(=O)Nc1ccc(Cl)c(C(F)(F)F)c1	i	-25%	-11	-30%	?
SMILES	ATXN viability	HepG2 tox	IL1B secr inh	ATXN2 expr inh	TGFb SMAD3 inh
CCCn1c(NC(=O)c2cccc(S(=O)(=O)N3CCCC3)c2)nc2ccccc21	?	-44%	-92*	16µM*	14µM*
CCCCN(CCCNC(=O)c1cc(Nc2cccc(SC)c2)nc2ccccc12)Cc1ccccc1	.	13µM*	.	.	16µM*
CCc1ccc(NC(=O)CCn2c(-c3ccc(OC)cc3)cc(C(C)=O)c2C)cc1	.	-16%	.	.	-22%
CCCN1C(=O)/C(=C2\SC(N3CCCCC3)=NC2=O)c2ccccc21	?	-17%	-55*	53%	-3%
Cc1nc(N2CCCCC2C)c2c(C)c(C(=O)Nc3cccc(C(F)(F)F)c3)sc2n1 (centres undefined)	i	1%	-73*	3%[11.3 µM]	?
COc1ccccc1NC(=S)N(Cc1ccco1)Cc1cc2cc(C)c(C)cc2[nH]c1=O	?	10%	-54*	-5%	0%
CCc1cccc2c(-c3ccc(F)cc3)nc(SCC(=O)Nc3ccccc3)nc12	.	-14%	.	.	-7%
CCN(CC)CCC(=O)N1C/C(=C/c2ccccc2)C(=O)/C(=C\c2ccccc2)C1	13µM*	-104%	-99*	24µM*	2.8µM*
O=C(Nc1ccccc1-c1ccccc1)NC1CC2CCCC(C1)N2Cc1ccc(F)cc1 (centres undefined)	?	-15%	-61*	-25%	-5%
Cc1ccc(Cl)cc1N(C)C(=O)c1cc2ccc3cccnc3c2[nH]1	.	13µM*	.	.	11µM*
Cc1cccc(CN2CCC(CNC(=O)CSc3cc(=O)n(C)c4cc(Cl)ccc34)CC2)c1	?	-8%	20	12%	0%
COc1ccc(C(=O)Sc2ccc(C)cc2)cc1OC	i	-35%	-64*	7%	0%
Cc1ccc(-c2csc3ncnc(Sc4nnnn4C4CC4)c23)cc1	.	1%	.	.	25%
CCC(C)NCCCOc1ccc(Cl)cc1C(C)(C)C (centres undefined)	i	-34%	-8	-5%	-25%
CC(C)(C)c1nnc(NS(=O)(=O)c2ccc(N)cc2)s1	i	.	.	0%	.
CCn1c2ccccc2c2cc(NC(=O)CN3CCCC3)ccc21	i	-40%	-69*	0%	1%
Cc1cc(C)nc(Sc2ncnc(N)c2[N+](=O)[O-])n1	.	-29%	-128*	?	?
Cc1nnc(N=c2ssnc2Cl)o1	?	-40%	-15	?	2.5µM*
COc1ccc(-n2ccc(-c3sc(NCc4cc(OC)c5c(c4)OCO5)nc3C)n2)cc1	i	.	.	.	.
COC(=O)CSc1nc2ccc(NC(C)=O)cc2s1	?	1%	-53*	-9%	-2%
NC1=NC(=Nc2ccc(S(=O)(=O)N3CCOCC3)cc2)c2ccccc21	i	4%	-51*	-29%	-15%
CCc1ccc(CNc2ccc(O)cc2)cc1	i	13µM*	12	-12%	8.9µM*
CC(=O)n1cc(/C=N/NC(=O)c2ccccc2O)c2ccccc21	i	-6%	?	29%	-3%
CCOC(=O)C1(CCCc2ccccc2)CCN(C(=O)C2=C(C)OCCO2)CC1	i	-33%	-80*	-35%	-16%
CCn1cc(Cl)c(C(=O)N2N=C(c3ccc4ccccc4c3)CC2c2ccccc2O)n1 (centres undefined)	?	-45%	?	18µM*	7.1µM*
NS(=O)(=O)c1ccc(Oc2ccc(S(N)(=O)=O)cc2)cc1	i	1%	26	11%	8%
CCOc1cc(C2C(C#N)=C(N)Oc3n[nH]c(CC)c32)ccc1OCCN1CCOCC1 (centres undefined)	i	-13%	-61*	-11%	-2%
